From the supplement of paper PMC10981050
Where “and” joins values, the source holds several entries; their conditions need not be identical. Identical values can stand only once. Counter-ions that a name gives are not always drawn.

Experiments:
Assay in all cases: cell viability relative to vehicle control; higher = less cytotoxic
Settings in all cases: 10 µM
[1] = tested on: K562
How it was run: (§1)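 Screening covered the Selleck bioactive, kinase and epigenetic probe libraries, less identity-inconsistent compounds, on CRISPR-edited mutant clones and isogenic wild-type clones of four leukaemia lines. Cells, at 2000 per well in 50 µL medium, received a single 10 µM acoustically dispensed dose. After 48 h the supernatant was removed and CellTiter-Glo luminescence was read. Viability was analysed in Genedata Screener as percent of the on-plate vehicle control.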

[2] = tested on: MARIMO
How it was run: as §1

[3] = tested on: MOLM14
How it was run: as §1

[4] = tested on: OCI-AML2
How it was run: as §1

| Compound | cell viability ([1]; SRSF2 genotype: SRSF2 P95H/wt) | cell viability ([1]; SRSF2 genotype: SRSF2 wt/wt) [%] | cell viability ([2]; SRSF2 genotype: SRSF2 P95H/wt) [%] | cell viability ([2]; SRSF2 genotype: SRSF2 wt/wt) [%] | cell viability ([3]; SRSF2 genotype: SRSF2 P95H/wt) [%] | cell viability ([3]; SRSF2 genotype: SRSF2 wt/wt) [%] | cell viability ([4]; SRSF2 genotype: P95H/wt) [%] | cell viability ([4]; SRSF2 genotype: wt/wt) [%] |
| --- | --- | --- | --- | --- | --- | --- | --- | --- |
| CC(=O)O[C@]1(C)CC[C@@]23C[C@H]1C(C)(C)[C@@H]2CC[C@H]3C [Cedryl acetate] | 102% and 105% | 104 | 103 | 117 | 101 | 106 | 112 | 110 |
| CCCOc1ccc(CCc2nc3cc(-c4c(C)noc4C)ccc3n2CCN2CCOCC2)cc1 | 81.1% and 91% | 84.9 | 80.3 | 76.7 | 60.3 | 65 | 59.1 | 73.5 |
| CCCC(CCC)C(=O)O [Valproic acid] | 95.5% and 98.3% | 106 | 103 | 100 | 102 | 102 | 102 | 95.7 |
| COc1cc2nc(N3CCN(C(=O)c4ccco4)CC3)nc(N)c2cc1OC [Prazosin HCl] | 99.9% and 102% | 102 | 96.8 | 103 | 101 | 97 | 102 | 95.6 |
| COc1cccc(CCc2ccccc2OCC(CN(C)C)OC(=O)CCC(=O)O)c1 (stereo unspecified) [Sarpogrelate hydrochloride] | 90.3% and 96% | 92.4 | 84.3 | 89.3 | 88.1 | 102 | 96.9 | 100 |
| CCOC(=O)C1=C(COCCN)NC(C)=C(C(=O)OC)[C@@H]1c1ccccc1Cl [Levamlodipine] | 75.1% and 83.2% | 77 | 72.9 | 75 | 50.3 | 52 | 30.2 | 39.7 |
| Oc1ccc(CC2NCCc3cc(O)c(O)cc32)cc1 (stereo unspecified) [Higenamine hydrochloride] | 92.4% and 103% | 98 | 105 | 98.5 | 79.8 | 89.7 | 94.9 | 102 |
| O=C1C(=Cc2ccncc2)CCCC1=Cc1ccncc1 | 7.78% and 5.31% | 20.5 | 1.92 | 0.58 | 2.47 | 0.31 | 0.15 | 0.12 |
| C[C@@H](CN1CC(=O)NC(=O)C1)N1CC(=O)NC(=O)C1 [Dexrazoxane] | 113% and 103% | 110 | 88.2 | 96.9 | 89.8 | 97.9 | 96.8 | 99.9 |
| CN(C)CCCn1cc(C2=C(c3c[nH]c4ccccc34)C(=O)NC2=O)c2ccccc21 | 91.2% and 78.4% | 98.8 | 82.9 | 92 | 36.4 | 32.5 | 34 | 67.1 |
| C[C@]1(O)C[C@@H](O)[C@]2(O)C=CO[C@@H](O[C@H]3O[C@H](CO)[C@@H](O)[C@H](O)[C@H]3O)[C@@H]21 [Harpagide] | 105% and 99.4% | 101 | 106 | 98.7 | 106 | 103 | 97.6 | 103 |
| O=C(O)CNC(=O)c1ccccc1 [Hippuric acid] | 103% and 104% | 106 | 101 | 112 | 98.4 | 107 | 103 | 101 |
| COc1cc2c(cc1O)CC[n+]1cc3c(OC)c(OC)ccc3cc1-2 [Jatrorrhizine] | 91.4% and 98.7% | 95.8 | 107 | 103 | 101 | 99.8 | 105 | 98.2 |
| CN1Cc2c(ccc3c2OCO3)[C@@]2(C)[C@@H](O)Cc3cc4c(cc3[C@@H]12)OCO4 [Corynoline] | 18.7% and 28.5% | 24.2 | 8.07 | 9.1 | 8.94 | 3.23 | 5.69 | 13 |
| CO[C@@H]1[C@@H](O[C@@H]2O[C@H](C)[C@@H](O[C@H]3C[C@@](C)(O)[C@@H](O)[C@H](C)O3)[C@H](N(C)C)[C@H]2O)[C@@H](CC=O)C[C@@H](C)[C@@H](O[C@H]2CC[C@H](N(C)C)[C@@H](C)O2)/C=C/C=C/C[C@@H](C)OC(=O)C[C@H]1OC(C)=O [Acetylspiramycin (ASPM)] | 87.2% and 93.6% | 89.4 | 91.4 | 90.3 | 84.4 | 90.9 | 83.1 | 76.8 |
| c1ccc(Cn2c(-c3ccc(OCC(C4CCNCC4)n4c(-c5ccccc5)nc5ccccc54)cc3)nc3ccccc32)cc1 (stereo unspecified) [Deltarasin] | 0.43% and 0.39% | 0.44 | 0.34 | 0.33 | 0.28 | 0.28 | 0.24 | 0.3 |
| O=c1cc(N2CCOCC2)oc2c(-c3cccc4c3sc3ccccc34)cccc12 | 89.7% and 97.5% | 88.3 | 93 | 87.3 | 60.5 | 51.9 | 52.5 | 66.4 |
